PubChem BioAssay (NCI)
Compounds without any hit were thinned out: in the full panel of roughly 83,000, 20% have a hit.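 Step 1: grow cells in 96-well plates. Step 2: add test compound at a single concentration. Step 3: incubate 48 h. Step 4: record percent growth.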 Activity calls are given as the source filed them. The calls were made as follows: active = growth percent below 10; inactive = the rest.

Legend:
Assay in all cases: NCI-60 one-dose screen, 48 h (100 = growth as untreated, 0 = no growth, -100 = all killed)
Conditions in all cases: 10 µM unless noted
HCT-15 colon = tested on: HCT-15 colon
HT29 colon = tested on: HT29 colon
SNB-75 CNS = tested on: SNB-75 CNS
SNB-19 CNS = tested on: SNB-19 CNS
U251 CNS = tested on: U251 CNS
PC-3 prostate = tested on: PC-3 prostate
SK-MEL-5 melanoma = tested on: SK-MEL-5 melanoma
UACC-62 melanoma = tested on: UACC-62 melanoma
LOX IMVI melanoma = tested on: LOX IMVI melanoma
SK-MEL-28 melanoma = tested on: SK-MEL-28 melanoma

Measured: growth

O=S1(=O)N(CCNc2nccc(-c3c(-c4cccc(O)c4)nc4sccn34)n2)CCN1Cc1ccccc1
inactive: HCT-15 colon 55.7% | HT29 colon 37% | SNB-75 CNS 70.4% | SNB-19 CNS 113% | U251 CNS 69% | PC-3 prostate 63% | SK-MEL-5 melanoma 30.6% | UACC-62 melanoma 20.7% | LOX IMVI melanoma 28.6% | SK-MEL-28 melanoma 60.2%

C#C[C@@]1(O)[C@@H](CO)O[C@@H](n2cc(C(F)(F)F)c3c(N)ncnc32)[C@@H]1O
active: HCT-15 colon 3.11% | HT29 colon 0.254% | SNB-75 CNS -54.8% | U251 CNS 6.37% | SK-MEL-5 melanoma -65.5% | UACC-62 melanoma -1.29% | LOX IMVI melanoma -23.6%
inactive: SNB-19 CNS 10.7% | PC-3 prostate 14% | SK-MEL-28 melanoma 28.1%

CS(=O)(=O)Nc1cccc(-c2ccc3ncnc(Nc4cncc(Cl)c4)c3c2)c1
inactive: HCT-15 colon 16% | SNB-75 CNS 19.8% | SNB-19 CNS 51.4% | U251 CNS 23.8% | PC-3 prostate 19.8% | SK-MEL-5 melanoma 35.6% | UACC-62 melanoma 29% | LOX IMVI melanoma 11% | SK-MEL-28 melanoma 43.7%
active: HT29 colon 5.04%

CC12CCC3C(CCC4CC(O)CCC43C)C1C/C(=C/O)C(=O)O2 (stereo not given)
inactive: HCT-15 colon 106% | HT29 colon 102% | SNB-75 CNS 110% | SNB-19 CNS 101% | U251 CNS 104% | PC-3 prostate 97.8% | SK-MEL-5 melanoma 92.9% | UACC-62 melanoma 100% | LOX IMVI melanoma 101% | SK-MEL-28 melanoma 112%

Cc1c(F)cccc1NC(=O)c1sc2nc3c(cc2c1N)CCCCC3
inactive: HCT-15 colon 28.5% | HT29 colon 15.6% | SNB-75 CNS 76.2% | SNB-19 CNS 53.9% | U251 CNS 56.3% | PC-3 prostate 70.7% | SK-MEL-5 melanoma 39.2% | UACC-62 melanoma 27% | LOX IMVI melanoma 50.4% | SK-MEL-28 melanoma 68.7%

CCNc1ncnc2n[nH]nc12
inactive: HCT-15 colon 98.4% | HT29 colon 100% | SNB-75 CNS 94.8% | SNB-19 CNS 96.4% | U251 CNS 95.3% | PC-3 prostate 82.3% | SK-MEL-5 melanoma 98.7% | UACC-62 melanoma 99.3% | LOX IMVI melanoma 102% | SK-MEL-28 melanoma 107%

CC(C)CNCC(=O)Nc1ccc(Cc2ccc(NC(=O)CNCC(C)C)cc2)cc1
inactive: HCT-15 colon 50.2% | HT29 colon 15.8% | SNB-75 CNS 65.7% | SNB-19 CNS 72.6% | U251 CNS 50.5% | PC-3 prostate 25.8% | SK-MEL-5 melanoma 40.3% | UACC-62 melanoma 64.6% | LOX IMVI melanoma 60.4% | SK-MEL-28 melanoma 80.4%

COc1cc(/C=C/C(=O)c2ccc(Oc3ncnc4ccccc34)cc2)cc(OC)c1OC
inactive: HCT-15 colon 41.5% | HT29 colon 79.7% | SNB-75 CNS 69.5% | SNB-19 CNS 68.6% | U251 CNS 60.3% | PC-3 prostate 75.6% | SK-MEL-5 melanoma 81% | UACC-62 melanoma 65.9% | LOX IMVI melanoma 40.4% | SK-MEL-28 melanoma 89.4%

CC(=O)n1cc(/C=C2\N=C(c3ccc(Cl)cc3)N(c3ccc(S(=O)(=O)Nc4nccs4)cc3)C2=O)c2ccccc21
inactive: HCT-15 colon 95% | HT29 colon 103% | SNB-75 CNS 92.2% | SNB-19 CNS 67.7% | U251 CNS 56.2% | PC-3 prostate 72.6% | SK-MEL-5 melanoma 80.1% | UACC-62 melanoma 84.1% | LOX IMVI melanoma 93.2% | SK-MEL-28 melanoma 82.2%

CC(CN(C)C)CN1c2ccccc2CCc2ccccc21 (stereo not given)
inactive: HCT-15 colon 89.9% | HT29 colon 56.7% | SNB-75 CNS 66.9% | SNB-19 CNS 96.8% | U251 CNS 85.6% | PC-3 prostate 66.7% | SK-MEL-5 melanoma 77.9% | UACC-62 melanoma 77.1% | LOX IMVI melanoma 74.5% | SK-MEL-28 melanoma 84.9%

COc1cc(C(=O)C[n+]2ccccc2)ccc1OC(C)=O
inactive: HCT-15 colon 103% | HT29 colon 108% | SNB-75 CNS 87.6% | SNB-19 CNS 98.6% | U251 CNS 98.9% | PC-3 prostate 89.9% | SK-MEL-5 melanoma 98% | UACC-62 melanoma 97.1% | LOX IMVI melanoma 101% | SK-MEL-28 melanoma 107%

COc1cccc(/C=N/C(=S)NC2(C)C3CCC(C3)C2(C)C)c1O (stereo not given)
inactive: HCT-15 colon 32.5% | HT29 colon 101% | SNB-75 CNS 90.8% | SNB-19 CNS 82.9% | U251 CNS 48.7% | PC-3 prostate 65.9% | SK-MEL-5 melanoma 88.6% | UACC-62 melanoma 94.5% | LOX IMVI melanoma 70.8% | SK-MEL-28 melanoma 102%

C=CCOc1ccc(/C(Cl)=N/N=C(\Cl)c2cc(OC)c(OC)c(OC)c2)cc1
inactive: HCT-15 colon 67.3% | HT29 colon 53.2% | SNB-75 CNS 104% | SNB-19 CNS 80.7% | U251 CNS 72.8% | PC-3 prostate 65.1% | SK-MEL-5 melanoma 68.5% | UACC-62 melanoma 64.5% | LOX IMVI melanoma 80.5% | SK-MEL-28 melanoma 88.1%

Nc1ccc(S(=O)(=O)Nc2cc(I)cc(I)c2)cc1
inactive: HCT-15 colon 112% | HT29 colon 107% | SNB-75 CNS 97.6% | SNB-19 CNS 116% | U251 CNS 106% | PC-3 prostate 97.2% | SK-MEL-5 melanoma 105% | UACC-62 melanoma 107% | LOX IMVI melanoma 104% | SK-MEL-28 melanoma 105%
